Test results as given in ChEMBL document CHEMBL3988442, “University of Dundee, Small-Polar-MMV Screening Library” (2021).
For some of these results: Potency and affinity values are given separately.

How the values were obtained:
Design in all cases: scale not given: direction of the effect not stated beside the values
[1] = target: Protein translocase subunit SecA (Escherichia coli (strain K12)) (UniProt P10408); assay: Assay to Identify E. coli SecA ATPase Inhibitors; type: functional; conditions: 30 µM
[2] = target: T1, Ubiquitin-activating enzyme e1, putative (Leishmania donovani (strain BPK282A1)) (UniProt E9BSI1); assay: Leishmania donovani Ubiquitin Activating Enzyme (LdE1); type: functional; conditions: 30 µM
T1 sequence (whole entry): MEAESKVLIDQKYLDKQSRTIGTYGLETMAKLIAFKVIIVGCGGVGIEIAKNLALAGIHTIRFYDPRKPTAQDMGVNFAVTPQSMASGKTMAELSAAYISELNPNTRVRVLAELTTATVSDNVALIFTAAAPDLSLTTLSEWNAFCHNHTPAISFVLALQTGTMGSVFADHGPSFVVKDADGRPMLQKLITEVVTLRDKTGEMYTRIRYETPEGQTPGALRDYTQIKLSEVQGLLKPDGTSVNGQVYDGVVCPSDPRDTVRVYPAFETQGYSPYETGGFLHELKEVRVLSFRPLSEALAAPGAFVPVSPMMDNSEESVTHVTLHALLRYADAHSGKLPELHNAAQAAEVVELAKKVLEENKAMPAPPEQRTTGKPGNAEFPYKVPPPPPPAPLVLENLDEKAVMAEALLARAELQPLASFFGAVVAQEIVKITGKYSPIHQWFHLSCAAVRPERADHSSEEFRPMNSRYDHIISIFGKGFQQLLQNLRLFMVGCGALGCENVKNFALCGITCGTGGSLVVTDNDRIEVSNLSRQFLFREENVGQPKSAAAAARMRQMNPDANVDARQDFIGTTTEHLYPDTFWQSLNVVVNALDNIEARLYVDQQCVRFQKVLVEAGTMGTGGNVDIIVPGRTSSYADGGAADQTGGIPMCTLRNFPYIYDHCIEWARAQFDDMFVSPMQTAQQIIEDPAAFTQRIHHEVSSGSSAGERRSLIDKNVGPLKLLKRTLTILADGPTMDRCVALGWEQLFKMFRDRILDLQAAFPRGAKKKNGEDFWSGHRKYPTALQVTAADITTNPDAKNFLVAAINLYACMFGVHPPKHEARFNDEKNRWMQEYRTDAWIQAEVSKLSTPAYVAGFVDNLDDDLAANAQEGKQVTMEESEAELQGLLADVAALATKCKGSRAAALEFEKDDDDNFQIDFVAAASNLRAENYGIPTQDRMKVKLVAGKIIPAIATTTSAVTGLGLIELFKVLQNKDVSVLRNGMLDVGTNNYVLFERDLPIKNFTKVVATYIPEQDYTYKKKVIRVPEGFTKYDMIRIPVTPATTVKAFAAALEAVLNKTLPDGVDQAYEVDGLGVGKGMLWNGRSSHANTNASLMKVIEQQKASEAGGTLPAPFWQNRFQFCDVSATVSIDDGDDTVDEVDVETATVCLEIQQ

[3] = target: AMP-activated protein kinase, AMPK (Homo sapiens) (UniProt P54646+O43741+P54619+Q9UGJ0+Q9Y478+Q13131+Q9UGI9); assay: AMP-dependent Kinase enzyme assay. An in vitro enzyme assay that detects ADP turnover that is directly proportional to AMPK activity. This uses naive AMPK that is activated during the assay with MK-8722; type: functional; conditions: 30 µM
[4] = target: Sialic acid-binding Ig-like lectin 9 (Homo sapiens) (UniProt Q9Y336); assay: Hs-Siglec9 ALPHAscreen SOP 20170721; conditions: 10 µM
Trypanosoma cruzi = assay: Trypanosoma cruzi phosphomannomutase and mannose-1-phosphate guanylyltransferase assay; type: functional; conditions: 10 µM
[5] = target: T2, Arginase-2, mitochondrial (Homo sapiens) (UniProt P78540); assay: in vitro enzyme assay to detect the production of urea directly proportional to the activity of Arginase II; type: functional; conditions: 33.3 µM; also: in the data most compounds retested in dose-response had high values
T2 sequence (whole entry): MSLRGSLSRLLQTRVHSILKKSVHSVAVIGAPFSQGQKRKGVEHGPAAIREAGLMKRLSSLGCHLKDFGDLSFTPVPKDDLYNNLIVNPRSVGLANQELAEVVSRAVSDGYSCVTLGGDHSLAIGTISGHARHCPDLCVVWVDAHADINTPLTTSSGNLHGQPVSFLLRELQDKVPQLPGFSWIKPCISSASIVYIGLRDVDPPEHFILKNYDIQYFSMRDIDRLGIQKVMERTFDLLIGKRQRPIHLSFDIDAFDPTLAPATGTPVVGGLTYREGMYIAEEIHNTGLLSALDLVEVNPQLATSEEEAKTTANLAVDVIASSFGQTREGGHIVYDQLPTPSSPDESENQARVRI

[6] = target: T3, Proteasome subunit beta (Trypanosoma cruzi) (UniProt O96673); assay: Trypanosoma cruzi proteasome chymotrypsin-like activity (TcProtChymo) assay.; also: in the data most compounds retested in dose-response had high values; type: functional; conditions: 9.37 µM
T3 sequence (whole entry): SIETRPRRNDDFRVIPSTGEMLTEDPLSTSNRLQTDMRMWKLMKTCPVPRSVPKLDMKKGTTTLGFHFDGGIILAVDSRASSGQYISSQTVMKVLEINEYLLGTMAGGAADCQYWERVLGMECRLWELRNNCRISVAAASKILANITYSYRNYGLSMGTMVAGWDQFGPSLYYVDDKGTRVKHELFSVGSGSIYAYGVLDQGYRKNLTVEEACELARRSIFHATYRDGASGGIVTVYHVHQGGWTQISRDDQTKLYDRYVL

Homo sapiens = species on record: Homo sapiens; assay: To identify inhibition of the IFN signalling (Jak-Stat) pathway via expression of an eGFP reporter gene under the control of an IFN-stimulated response element (ISRE) containing MxA promoter.; type: functional; conditions: 30 µM
[7] = target: T4, Tyrosyl-tRNA synthetase, putative (Trypanosoma cruzi (strain CL Brener)) (UniProt Q4DSP6); assay: Trypanosoma cruzi tyrosyl tRNA synthetase (TcYRS) _High Tyrosine SOP; type: functional; conditions: 30 µM; also: in the data most compounds retested in dose-response had high values
T4 sequence (whole entry): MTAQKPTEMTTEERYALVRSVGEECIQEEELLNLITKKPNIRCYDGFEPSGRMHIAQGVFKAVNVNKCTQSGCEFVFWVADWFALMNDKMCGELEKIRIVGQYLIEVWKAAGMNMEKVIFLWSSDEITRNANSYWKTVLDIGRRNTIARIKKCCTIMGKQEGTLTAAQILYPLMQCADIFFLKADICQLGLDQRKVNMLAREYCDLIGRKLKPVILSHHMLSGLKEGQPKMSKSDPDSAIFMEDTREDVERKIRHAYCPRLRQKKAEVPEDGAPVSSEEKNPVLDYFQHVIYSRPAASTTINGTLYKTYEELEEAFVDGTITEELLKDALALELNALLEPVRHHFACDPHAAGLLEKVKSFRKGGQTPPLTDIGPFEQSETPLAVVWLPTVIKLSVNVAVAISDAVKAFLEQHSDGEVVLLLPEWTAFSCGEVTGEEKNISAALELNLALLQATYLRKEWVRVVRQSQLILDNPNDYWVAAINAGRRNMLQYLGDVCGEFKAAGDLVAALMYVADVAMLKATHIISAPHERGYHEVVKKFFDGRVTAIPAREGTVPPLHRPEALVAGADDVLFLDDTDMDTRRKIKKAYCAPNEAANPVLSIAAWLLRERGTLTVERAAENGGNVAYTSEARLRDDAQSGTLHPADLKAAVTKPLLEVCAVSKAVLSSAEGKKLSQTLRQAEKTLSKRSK

[8] = target: T4, Tyrosyl-tRNA synthetase, putative (Trypanosoma cruzi (strain CL Brener)); assay: Trypanosoma cruzi tyrosyl tRNA synthetase (TcYRS) SOP; type: functional; conditions: 30 µM
[9] = target: Chromo domain-containing protein 1 (Saccharomyces cerevisiae (strain ATCC 204508 / S288c) (Baker's yeast)) (UniProt P32657); assay: ScCHD-1 Enzyme Inhibition Assay; type: functional; conditions: 30 µM; also: in the data most compounds retested in dose-response had high values
Chromo domain-containing protein 1 (Saccharomyces cerevisiae (strain ATCC 204508 / S288c) (Baker's yeast)), sequence (P32657 whole entry, the tested form may be a part): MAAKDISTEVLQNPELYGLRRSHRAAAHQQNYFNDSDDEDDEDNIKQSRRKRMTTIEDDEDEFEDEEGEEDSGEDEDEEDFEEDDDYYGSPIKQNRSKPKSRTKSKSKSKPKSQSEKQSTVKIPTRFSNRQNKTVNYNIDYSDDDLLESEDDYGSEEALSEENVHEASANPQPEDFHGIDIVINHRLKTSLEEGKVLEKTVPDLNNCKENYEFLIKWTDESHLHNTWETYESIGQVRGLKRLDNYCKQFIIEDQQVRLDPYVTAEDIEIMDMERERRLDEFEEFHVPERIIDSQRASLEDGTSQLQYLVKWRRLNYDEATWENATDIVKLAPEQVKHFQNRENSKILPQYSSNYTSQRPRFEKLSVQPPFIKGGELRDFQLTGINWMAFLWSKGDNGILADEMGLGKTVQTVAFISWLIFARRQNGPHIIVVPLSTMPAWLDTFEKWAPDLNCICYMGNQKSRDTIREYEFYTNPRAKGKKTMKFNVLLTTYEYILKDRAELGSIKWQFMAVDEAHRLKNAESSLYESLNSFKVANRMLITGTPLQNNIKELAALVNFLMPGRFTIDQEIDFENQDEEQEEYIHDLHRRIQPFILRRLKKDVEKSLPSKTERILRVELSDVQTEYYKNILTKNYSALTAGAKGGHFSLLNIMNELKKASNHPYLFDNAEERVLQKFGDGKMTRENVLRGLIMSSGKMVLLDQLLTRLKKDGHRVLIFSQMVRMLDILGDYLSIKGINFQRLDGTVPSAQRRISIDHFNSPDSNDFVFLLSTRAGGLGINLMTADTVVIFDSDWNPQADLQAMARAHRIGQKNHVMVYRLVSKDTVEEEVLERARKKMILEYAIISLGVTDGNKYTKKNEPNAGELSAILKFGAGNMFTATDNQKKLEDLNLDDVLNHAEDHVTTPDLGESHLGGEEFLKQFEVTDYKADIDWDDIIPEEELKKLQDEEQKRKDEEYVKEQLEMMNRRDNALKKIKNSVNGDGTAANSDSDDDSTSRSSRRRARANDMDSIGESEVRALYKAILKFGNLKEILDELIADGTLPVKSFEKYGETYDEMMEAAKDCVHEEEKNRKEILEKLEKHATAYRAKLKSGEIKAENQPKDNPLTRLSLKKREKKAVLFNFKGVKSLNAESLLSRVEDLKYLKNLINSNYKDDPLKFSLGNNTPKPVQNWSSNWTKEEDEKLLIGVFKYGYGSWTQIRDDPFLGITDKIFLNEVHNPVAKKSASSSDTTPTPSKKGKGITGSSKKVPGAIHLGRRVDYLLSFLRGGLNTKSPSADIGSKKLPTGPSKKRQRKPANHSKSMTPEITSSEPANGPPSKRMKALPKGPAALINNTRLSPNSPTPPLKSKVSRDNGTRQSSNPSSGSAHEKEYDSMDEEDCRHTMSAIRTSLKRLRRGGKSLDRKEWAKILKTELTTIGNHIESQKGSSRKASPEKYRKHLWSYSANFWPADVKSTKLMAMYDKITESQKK

Protein translocase subunit SecA (Escherichia coli (strain K12)), sequence (P10408 whole entry): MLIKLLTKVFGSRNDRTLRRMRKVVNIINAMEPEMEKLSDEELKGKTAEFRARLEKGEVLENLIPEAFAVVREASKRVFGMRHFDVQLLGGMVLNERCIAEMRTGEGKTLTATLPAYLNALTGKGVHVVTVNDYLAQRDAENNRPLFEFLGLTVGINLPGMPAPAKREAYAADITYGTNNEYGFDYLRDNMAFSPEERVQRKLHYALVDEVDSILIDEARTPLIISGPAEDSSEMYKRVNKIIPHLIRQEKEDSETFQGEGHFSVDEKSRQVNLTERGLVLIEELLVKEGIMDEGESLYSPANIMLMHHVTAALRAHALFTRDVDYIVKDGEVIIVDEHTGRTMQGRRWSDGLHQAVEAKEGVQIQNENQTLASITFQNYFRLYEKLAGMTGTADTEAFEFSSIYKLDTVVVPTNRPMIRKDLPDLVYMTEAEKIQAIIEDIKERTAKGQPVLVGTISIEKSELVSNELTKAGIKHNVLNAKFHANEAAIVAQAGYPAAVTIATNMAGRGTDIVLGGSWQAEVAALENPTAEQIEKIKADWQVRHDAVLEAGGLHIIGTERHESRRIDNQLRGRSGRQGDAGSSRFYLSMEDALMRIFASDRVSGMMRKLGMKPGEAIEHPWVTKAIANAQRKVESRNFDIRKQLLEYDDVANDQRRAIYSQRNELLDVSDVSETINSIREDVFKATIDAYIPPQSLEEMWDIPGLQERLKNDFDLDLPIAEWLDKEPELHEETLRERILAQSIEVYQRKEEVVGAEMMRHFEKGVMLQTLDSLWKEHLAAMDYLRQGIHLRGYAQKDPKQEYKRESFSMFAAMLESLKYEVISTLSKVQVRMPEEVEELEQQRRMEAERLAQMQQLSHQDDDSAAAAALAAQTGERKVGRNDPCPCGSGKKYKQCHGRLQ
Sialic acid-binding Ig-like lectin 9 (Homo sapiens), sequence (Q9Y336 whole entry): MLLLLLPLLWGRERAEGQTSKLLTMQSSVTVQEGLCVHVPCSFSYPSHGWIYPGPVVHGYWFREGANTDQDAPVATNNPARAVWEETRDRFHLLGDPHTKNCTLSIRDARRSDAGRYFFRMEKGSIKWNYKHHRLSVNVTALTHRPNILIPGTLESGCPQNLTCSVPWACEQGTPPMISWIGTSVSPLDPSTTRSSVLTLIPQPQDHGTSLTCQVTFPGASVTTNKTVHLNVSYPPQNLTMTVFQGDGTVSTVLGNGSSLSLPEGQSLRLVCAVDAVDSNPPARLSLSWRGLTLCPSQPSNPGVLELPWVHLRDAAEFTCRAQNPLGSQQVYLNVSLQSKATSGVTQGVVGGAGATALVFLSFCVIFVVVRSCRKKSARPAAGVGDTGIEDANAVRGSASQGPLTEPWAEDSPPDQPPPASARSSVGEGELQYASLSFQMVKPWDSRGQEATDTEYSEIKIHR

Compound | Percent Effect [1] [%] | Percent Effect [2] [%] | Percent Effect [3] [%] | Percent Effect [4] [%] | Percent Effect (Trypanosoma cruzi) [%] | Percent Effect [5] [%] | Percent Effect [6] [%] | Percent Effect (Homo sapiens) [%] | Percent Effect [7] [%] | Percent Effect [8] [%] | Percent Effect [9] [%]
Cc1cc(N2CCN(Cc3ccccc3)CC(O)C2)cc(C)n1 (stereo not given) | -7.08 | -2.7 | 1.17 | 11.4 | -1.74 | -3.81 | 2.07 | 20.1 | -0.529 | 4.88 | -1.99
O=C(c1cccc2c1OCO2)N1CCCC1c1noc(C2CC2)n1 (stereo not given) | -5.41 | 5.06 | -1.36 | -1.04 | 10.5 | -3.42 | -2.38 | 5 | 4.43 | 11.4 | -6.85
CC(C)C(=O)NCCCn1ncc2c(Cl)cccc21 | -4.7 | 10.4 | 1.13 | 17.2 | 5.61 | -8.28 | 4.33 | -1.52 | 5.38 | 11.1 | -3.62
CC(=O)N1CCN(C(=O)CCOc2ccc(C(C)C)cc2)CC1 | -2.33 | 7.89 | 5.03 | 10.9 | -2.26 | 2.3 | 14.4 | 0.908 | 5.39 | 4.88 | -1.04
Cc1oc(-c2ccco2)nc1CC(=O)N1CCC(C(O)C(F)(F)F)CC1 (stereo not given) | -2.39 | 0 | -2.68 | 2.74 | 6.76 | -4.42 | -5.58 | -30 | -0.952 | 9.41 | -13.1
CC(=O)N1CCN(C(=O)C2SCCc3sccc32)CC1 (stereo not given) | -7.67 | 0 | -1.92 | 7.24 | -2.15 | -0.833 | 2.11 | 6.62 | 3.96 | -1.22 | 0.658
Cn1c(CC2CCS(=O)(=O)C2)nnc1SCCOc1ccccc1F (stereo not given) | -0.675 | 2.7 | 2.63 | 12.8 | 2.64 | 30.5 | 2.15 | -9.3 | -2.15 | 6.17 | -9.15
O=C(Cc1ccccn1)N1C[C@@H]2CC[C@H](C1)N(Cc1ccccc1)C2=O | -1.67 | 2.7 | 0.96 | 6.03 | -4.05 | -4.29 | 14.7 | 12 | 5.82 | 4.88 | -2.65
c1csc(-c2nc(CN3CCOC(Cn4cccn4)C3)co2)c1 (stereo not given) | -4.59 | 18.9 | -12.4 | 19.6 | 6.32 | -8.82 | 9.01 | 16.2 | 7.39 | 23.5 | -11.2
Cc1nn(C)c(C)c1NC(=O)CCn1ncc2c(C)cccc21 | -5.82 | 7.79 | 1.49 | 9.37 | 2.85 | 9.65 | 13.3 | 5.45 | 6.45 | 13.6 | 41.5
O=S(=O)(c1cccs1)N1CC[C@H](O)[C@@H]1Cc1ccncc1 | -3.12 | 13.5 | 9.88 | -0.784 | -4.79 | 2.23 | 22.9 | -0.0803 | 4.32 | 12.8 | -1.7
COC(=O)c1ccc(N2CCN(C(=O)c3cnn(C)c3)C(C)C2)cc1 (stereo not given) | -5.55 | 17.7 | -10.6 | 11.1 | 6.14 | -1.52 | 11.9 | 9.04 | 2.46 | 13.9 | -12.4
CCc1csc(C2CCCN(C(=O)C3=NN(CC)C(=O)CC3)C2)n1 (stereo not given) | -3.73 | 7.79 | -3.68 | 5.23 | 6.37 | 2.13 | -5.07 | 11.1 | 4.85 | 12.2 | -7.52
Cc1ccc(NC(=O)N2CCC(NC(=O)c3ccc(C)o3)CC2)cc1 | -4.11 | 15.6 | 3.14 | 4.46 | 2.45 | 0.632 | 6.39 | 8.38 | 8.57 | 23.5 | -10.9
CN(Cc1ccc(F)cc1)C(=O)NCC1(N2CCOCC2)CCSC1 (stereo not given) | 2.92 | 16.2 | -0.11 | 22.3 | 2.12 | 1.43 | 15.9 | 14.5 | 3.7 | 17.1 | -8.64
N#Cc1ccccc1N1CCCN(C(=O)CCc2nccs2)CC1 | -2.01 | 12.7 | -0.172 | 4.85 | -4.25 | 5.7 | 3.36 | 17.5 | 3.45 | 11.4 | -6.41
O=C(c1cnc(COc2ccccc2)nc1O)N1CCOCC1 | -3.01 | 4.17 | -4.14 | -9.54 | -1.07 | -0.442 | 8.77 | 16.1 | 2.1 | 2.56 | -1.09
CCn1cc(CN(C)C(=O)c2cccc(CCC(C)(C)O)c2)cn1 | -5.71 | 5.33 | -1.82 | -0.5 | -5.36 | 1.04 | 15 | 9.2 | 7.1 | 6.17 | -6.76
Cc1ccc(NC2CCN(C(=O)c3ccc(Cl)o3)CC2)nn1 | -6.79 | 0 | 5.42 | -2.43 | -6.01 | 1.15 | 17.4 | 24.5 | 0.49 | -7.32 | 4.23
c1nc2c(c(C3CC3)n1)CCN(Cc1ccoc1)CC2 | 0.0846 | 19.2 | -4.87 | 5.4 | 5.56 | -0.798 | 6.59 | 5.88 | 8.33 | 23.5 | -3.03
